Insulin prom up – MIN6 insulin promoter up-regulation. MIN6 insulin promoter-GFP reporter, high-content imaging; stronger effect = higher value. z-score at 5 µM. 0.3% of 190,000 active;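 active = z-score above 3 at 5 µM with at least 500 cells counted in the well; inconclusive = wells under 500 cells, flagged as cytotoxic or low count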
INS promoter inh – TRM-6 insulin promoter activity inhibition. TRM-6 cells (human fetal islet line), insulin promoter-eGFP reporter, imaging; reporter expression induced with tamoxifen. 0.9% of 130,000 active. inhibition, % at 2 µM;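 active = inhibition above the mean plus 3 SD, with well images judged a real hit on visual review, cut at about 60% in these data, passing the limit was not always enough; inconclusive = inhibition over the cutoff but images rejected on review; inactive = inhibition not above the cutoff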
HCT116 bCat-KO – beta-catenin-lacking colon tumor cell growth suppression; HCT116 beta-catenin knockout viability, CellTiter-Glo, 60 h; stronger effect = lower value; viability, % at 10 µM; 1.5% of 140,000 active; AID 818;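 active = viability at or under a set limit, the compound median less 4 SD, cut at about 6% in these data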;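 also: 0% = Hyamine 1622 control at 20 µM and 100% = untreated cell control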
HCT116 PTEN-null – PTEN-deleted cell growth suppression. 1.2% of 140,000 active. HCT116 PTEN-null viability, CellTiter-Glo, 60 h; stronger effect = lower value. viability, % at 10 µM;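 active = viability at or below a set limit, 4 SD under the median of all tested compounds, cut at about 3.7% in these data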;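 also: PTEN knockout HCT116 line with beta catenin targeted HCT116 as companion control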
Autophagy HCS – alters autophagy in cells. calls only at 10 µM (by protocol). 0.98% of 190,000 active. MEF GFP-LC3 puncta imaging; test concentration mostly 10 µM;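 active = percentage of spot-positive cells more than 3 SD above its plate mean, without a fluorescence outlier flag or 80% toxicity; inconclusive = no clear call, values can overlap the other calls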;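 also: spot-positive cell cutoff set from DMSO-treated cells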
Lmaj promast – Leishmania major promastigote growth inhibition; Leishmania major promastigotes, resazurin fluorescence viability; inhibition, % at 10 µM; 9% of 200,000 active; in the data active = inhibition above about 50%;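 also: promastigotes grown with compound for 44 hours at 28 °C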
L major 1uM – blocks Leishmania major promastigote growth at 1 uM, repeat screen; shares compounds with Lmaj promast; inhibition, % at 1 µM; L. major promastigote growth, resazurin fluorescence, 48 h; 13% of 1,100 active; AID 1258;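 active = inhibition above about 50% in both repeat tests, limit read from the data; inconclusive = one repeat under the set limit, the other over it; inactive = both repeats under the set limit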
Starred values were filed as active, the others as inactive; i = inactive; ? = inconclusive; · = not tested or not shown; + = active, no number. Sampled rows, rich in hits. Any-hit rate of the full collection: about 9.6%.

SMILES	Insulin prom up	INS promoter inh	HCT116 bCat-KO	HCT116 PTEN-null	Autophagy HCS	Lmaj promast	L major 1uM
COc1ccc(OC)c(C(=O)/C=C/c2ccccc2C(F)(F)F)c1	·	15.9	4.2*	4.8	i	75.0*	-8.8
O=C(Nc1ccn(Cc2c(F)c(F)cc(F)c2F)n1)c1ccc(COc2ccccc2Cl)cc1	-0.18	0.0	44.1	44.2	i	20.0	·
CCn1cc(CNCc2cn(C)nc2-c2ccc(C3CCCCC3)cc2)cn1	-0.35	·	·	·	i	94.9*	19.6
CCCCCCCSc1nsc(N)n1	0.13	-225.0	99.9	78.1	i	69.4*	-11.7
COc1cc(CNCC(C)C)cc(Br)c1OCC(=O)Nc1ccccc1	·	-6.9	78.0	75.8	i	100.4*	44.6
Cc1nnc(N2CCCCC2)c2ccccc12	-0.66	21.1	90.5	115.5	i	52.5*	2.2
CCOC(=O)N=Nc1c2ccccc2c2nc3no[nH]c3nc12	-1.5	·	·	·	?	100.6*	100.2*
CCc1ccc(/C=C2\CN(CC)Cc3c2nc2ccccc2c3C(=O)O)cc1	2.01	-64.5	79.7	77.0	i	53.9*	-18.7
COC(=O)Nc1sc2c(c1C(=O)N1CCOCC1)CCC(C)C2 (configuration not stated)	-0.09	-25.0	92.3	104.0	i	-0.5	·
Cc1ccc(OCC(O)CN2CCN(CC(O)COc3ccc(C)cc3)CC2)cc1 (configuration not stated)	-1.3	·	89.2	97.2	i	57.0*	-6.5
COc1ccccc1CNC(=O)C/C(C)=N/NC(=O)COc1ccc(C)cc1Br	0.38	-76.9	81.8	78.1	i	-9.0	·
CCn1c(=O)c(C(=O)CN2CCCc3ccccc32)c(N)n(Cc2ccccc2)c1=O	0.05	-103.1	58.2	50.3	i	26.1	·
COc1ccc2cc3[n+](cc2c1OC)CCc1cc2c(cc1-3)OCO2	?	66.7*	42.0	31.3	i	99.6*	76.4*
CC(=O)Nc1cccc(NC(=O)CSc2ncc(-c3ccccc3)[nH]2)c1	-0.99	·	·	·	i	11.0	·
Cc1ccc(C(=O)C(C(=O)/C=C/c2ccccc2)=C2SCCCS2)cc1	·	-377.8	2.9*	3.5*	i	100.1*	19.7
O=C(O)CCC(=O)Nc1ccc(N2CCCCCC2)cc1	0.64	36.8	84.9	93.4	i	96.9*	94.4*
CC(/C=N/NC(=O)c1cc(-c2ccncc2)nc2ccccc12)=C\c1ccco1	·	-8.6	15.7	16.1	+	88.6*	19.2
COc1ccc(C(=O)/C=C/c2ccccc2)c(OC)c1	-1.09	·	·	·	i	66.1*	9.7
CCCCNC(=S)N/N=C1\C(=O)c2cccc3cccc1c23	0.25	1.7	84.1	89.2	i	2.8	·
Cc1[nH]c2c(Br)cccc2c1[C@H]1[C@@H](CC#N)C1(C)C	0.21	2.6	88.6	91.4	i	98.5*	3.9
CCn1c(COc2cccc(C)c2)nc2ccccc21	2.27	56.2	52.7	63.6	i	34.0	·
Cc1cc(C)c(S(=O)(=O)NC2CCN(Cc3ccccc3)CC2)c(C)c1	-0.2	·	·	·	·	·	·
O=C(O)CCCC(=O)N1N=C(c2ccccc2)CC1c1ccc2nccnc2c1 (configuration not stated)	0.42	6.7	95.7	94.4	i	-3.4	·
CCn1c2ccccc2c2nn(C)c(=N)nc21	-0.74	3.0	78.9	76.0	i	95.7*	29.6
Cc1cccc(N(C(=O)Nc2ccc(Cl)cc2)C2=NCC(C)S2)n1 (configuration not stated)	-0.15	·	·	·	i	-4.2	·
SMILES	Insulin prom up	INS promoter inh	HCT116 bCat-KO	HCT116 PTEN-null	Autophagy HCS	Lmaj promast	L major 1uM
Cc1ccc(S(=O)(=O)c2c(N)n(NC(=O)c3ccco3)c3nc4ccccc4nc23)cc1	0.39	·	87.0	89.2	i	-7.3	·
CC(C)c1ccc(/C=N/Nc2ccc(C(=O)O)cc2)cc1	-0.15	-80.6	93.9	104.3	i	56.6*	-19.9
O=Nc1c2cc(-c3ccccc3)[nH]nc-2c2ccccc12	1.18	-61.5	·	·	i	65.0*	53.9*
CCn1cc(C(=O)OCc2ccc(F)cc2)c(=O)c2ccc(C)nc21	0.07	19.4	89.8	91.4	i	50.3*	-1.8
O=S1(=O)N=C(Nc2ccc(O)c(CN3CCCCC3)c2)c2ccccc21	1.27	15.2	95.8	99.5	i	55.4*	-2.4
CCOC(=O)c1cnc2ccc(OC)cc2c1Nc1ccc2c(c1)OCCO2	1.55	6.7	35.6	30.9	i	27.1	·
Cc1cc(/C=C2/C(=O)NN(c3ccccc3)C2=O)c(C)n1-c1cccc(O)c1	1.09	·	85.1	79.3	i	7.9	·
COc1ccc(S(=O)(=O)N2CN(Cc3ccco3)c3nc4ccccc4nc32)cc1	-0.54	0.0	81.0	89.9	i	9.3	·
COC(=O)[C@@H](NC(=O)NC(C)CCc1ccccc1)C(C)C (some centres not stated)	0.17	·	99.6	105.4	i	-0.8	·
O=C1/C(=C/c2ccc(O)cc2)SC(=S)N1Cc1cccnc1	0.5	-27.3	93.8	92.5	i	60.2*	-13.4
Cc1ccc(OCCCCn2ccnc2)c(Cl)c1	0.23	72.7*	90.2	87.7	i	98.3*	73.8*
CCOC(=O)c1sc(=S)sc1SCc1cccc(C(F)(F)F)c1	0.87	-24.1	101.2	92.4	i	61.4*	-11.3
Cc1ccccc1NS(=O)(=O)c1cc(C(=O)N2CCCC2)ccc1C	·	-17.9	118.5	99.7	i	-1.4	·
CC1=Nc2cccc3cccc(c23)N1	1.12	·	72.4	60.6	i	99.8*	-8.8
Cc1sc2nc(SCC(=O)NCc3ccco3)n(C)c(=O)c2c1C	·	-26.7	98.6	112.2	i	1.1	·
Cc1ccc(-c2nnc(N3CCN(c4ccccn4)CC3)c3ccccc23)cc1	-1.25	10.9	3.5*	4.8	i	90.6*	6.4
Cc1ccc(S(=O)(=O)N2CCN(CCC#N)CC2)cc1	0.06	27.8	·	·	i	-1.0	·
Cc1ccc(C(=O)N2CC(C)OC(C)C2)c(Cl)c1 (configuration not stated)	·	25.0	88.7	97.5	i	-7.1	·
CC1=CCC(/C=N\Nc2nnc3c(n2)[nH]c2ccccc23)CC1 (configuration not stated)	0.82	·	88.4	95.8	i	51.8*	-0.7
COc1ccc2c(c1)OCC1=C2CCC2(C)C(=O)CC=C12 (configuration not stated)	0.52	-15.0	56.5	53.7	i	51.8*	23.0
Cc1ccc(CNC(=O)COc2ccc(C)nc2[N+](=O)[O-])cc1	0.18	·	100.6	96.3	i	-3.2	·
COC(=O)c1cc2nc(-c3ccc(C)cc3)cc(C(F)(F)F)n2n1	·	14.3	·	·	i	-4.8	·
CC1(O)C(=O)c2ccccc2N(c2ccccc2)C1=O (configuration not stated)	·	43.8	93.9	93.1	i	-2.2	·
COc1ccc(N2CCC(CNC(=S)Nc3c(C)cc(C)cc3C)C2)cc1 (configuration not stated)	-1.52	·	·	·	·	·	·

Source: PubChem BioAssay (several laboratories)
